PubChem BioAssay (Tox21)
“And” between values parts separate entries of the source, which are not always exact repeats. Equal entries are not always repeated. Results filed as inconclusive are left out. More than one record can exist for a structure, and the calls need not agree. The source made the active and inactive calls. Unless noted, the call rests on the fitted dose curve.

Assays:
[1] = Nuclear factor erythroid 2-related factor 2/antioxidant responsive element (Nrf2/ARE) small molecule agonists: luciferase reporter gene qHTS assay in human keratinocytes (AID 1919969); further: nearly all actives have a fitted effect of over 35% in size; further: potency means the concentration at half of the fitted maximal effect
[2] = biological target: Gonadotropin-releasing hormone receptor (Homo sapiens) (UniProt P30968); assay: Human gonadotropin-releasing hormone receptor (GnRHR) small molecule agonists, calcium flux assay in GnRHR-HEK293 cells (AID 1920063); further: nearly all actives have a fitted effect of over 35% in size
Outline: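 Agonist activity was measured as intracellular calcium flux in HEK293 cells engineered to stably express human GnRHR. After dye loading for 1 hour at 37 C, compounds in DMSO were added and fluorescence was followed for 3 minutes.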

[3] = biological target: KiSS-1 receptor (Homo sapiens) (UniProt Q969F8); assay: Human kisspeptin (KISS1R) small molecule agonists, calcium flux assay in KISS1R-HEK293 cells (AID 1920064; active means well fitted activation curve with a large enough effect in the repeat runs)
Outline: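 Agonist activity is monitored as intracellular calcium rise in engineered HEK293 cells carrying human KISS1R. Cells are dye-loaded for 1 h at 37 C before compound addition, and fluorescence is recorded for 3 min.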

[4] = G protein-coupled receptor (GPCR) small molecule agonists, calcium flux assay: HEK293 wild type cell line counter screen (AID 1920065)
Outline: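 Seed cells, incubate 18 h (37 C, 5% CO2); add calcium dye, 1 h at 37 C; pin-transfer compounds, ATP control or DMSO; read fluorescence 480/540 nm each second for 3 min.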

[5] = p53 small molecule agonists, cell-based qHTS assay with human liver microsomes (AID 1963577);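 further: p53 response element beta-lactamase reporter cells with liver microsomes plus NADPH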
Outline: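 In this qHTS, p53 response-element beta-lactamase cells receive test compound together with a microsome/NADPH activating system (0.5 mg/mL final each) and are incubated 16 h at 37 C before LiveBLAzer fluorescence detection.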

[6] = p53 small molecule agonists, cell-based qHTS assay with human liver microsomes: qHTS cell viability counter screen (AID 1963579); further: nearly all actives have a fitted effect of over 45% in size
Outline: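 Metabolically activated exposure: compounds, human liver microsomes and NADPH (0.5 mg/mL final apiece) were added to p53RE-bla cells seeded 5 h earlier, left 16 h at 37 C, and then assessed for viability by CellTiter-Glo luminescence.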

[7] = p53 small molecule agonists, cell-based qHTS assay with rat liver microsomes: qHTS cell viability counter screen (AID 1963580); further: nearly all actives have a fitted effect of over 45% in size
Outline: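 Counter screen for cytotoxicity under metabolic activation: rat liver microsomes and NADPH, 0.5 mg/mL final each, added with compounds to p53RE-bla HCT-116 cells; 16 h at 37 C, then ATP luminescence read.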

[8] = p53 small molecule agonists, cell-based qHTS assay: qHTS cell viability counter screen (AID 1963581); further: nearly all actives have a fitted effect of over 45% in size
Outline: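 Viability was counter-screened in parallel with the p53 agonist reporter by measuring intracellular ATP luminescence in the same HCT-116 p53RE-bla wells after 16 h compound treatment at 37 C.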

[9] = biological target: 5-hydroxytryptamine receptor 2A (Homo sapiens) (UniProt P28223); assay: 5-hydroxytryptamine receptor 2A (HTR2A) small molecule antagonists, cell-based qHTS assay (AID 1963586); further: nearly all actives have a fitted effect of over 45% in size
Outline: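 CHO cells stably expressing human HTR2A were plated for 18 h at 37 C, then loaded with calcium dye for 1 h. Compounds were preincubated 5 min at room temperature before DOI (4 nM solution) was added. Kinetic fluorescence was read for 3 min.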

[10] = biological target: 5-hydroxytryptamine receptor 2A (Homo sapiens) (UniProt P28223); assay: 5-hydroxytryptamine receptor 2A (HTR2A) small molecule agonists, cell-based qHTS assay (AID 1963587); further: nearly all actives have a fitted effect of over 30% in size; further: potency means the concentration at half of the fitted maximal effect
Outline: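 HTR2A-CHO cells, plated 18 h at 37 C/5% CO2, dye-loaded 1 h at 37 C; compounds in DMSO added by pin tool (agonist mode). Intracellular calcium flux read as kinetic fluorescence on FDSS over 2 min at 1 s intervals.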

[11] = biological target: Muscarinic acetylcholine receptor M1 (Homo sapiens) (UniProt P11229); assay: Cholinergic receptor muscarinic 1 (CHRM1) small molecule antagonists, cell-based qHTS assay (AID 1963588); further: nearly all actives have a fitted effect of over 40% in size
Outline: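 Compounds were tested at 15 concentrations in three independent runs. Dye-loaded CHRM1-CHO cells were exposed 5 min at room temperature before stimulation by acetylcholine added at 50nM. Intracellular calcium was read kinetically on FDSS for 3 min.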

[12] = biological target: Beta-2 adrenergic receptor (Homo sapiens) (UniProt P07550); assay: Adrenergic beta2 receptor (ADRB2) small molecule antagonists, cell-based qHTS assay (AID 1963592); further: nearly all actives have a fitted effect of over 50% in size; further: potency means the concentration at half of the fitted maximal effect; on activity change, negative = inhibition: series mostly up to about 92 µM
Outline: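 Assay format: CHO-ADRB2 cells, 18-20hr seeding at 37C/5% CO2, then compound plus 1nM isoproterenol agonist mix for 0.5hr RT. Homogeneous time-resolved fluorescence cAMP detection after 1hr, expressed as 665/615 nm ratio.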

[13] = biological target: D(2) dopamine receptor (Homo sapiens) (UniProt P14416); assay: Dopamine D2 receptor (DRD2) small molecule agonists, cell-based qHTS assay (AID 1963594); further: nearly all actives have a fitted effect of over 35% in size
Outline: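 HEK293 cells stably expressing DRD2 were cultured 24 h at 37 C, then given Ro20-1724 (0.1 mM final) and compounds for 10 min at room temperature. NKH477 (200nM) was then added for 30 min. cAMP was read by HTRF.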

[14] = biological target: D(2) dopamine receptor (Homo sapiens) (UniProt P14416); assay: Dopamine D2 receptor (DRD2) small molecule antagonists, cell-based qHTS assay (AID 1963595; active means well fitted inhibition curve with a large enough effect in the signal ratio in the repeat runs, with a control signal flat; the % refers to the signal ratio)
Outline: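 Antagonism was scored as restored cAMP in HEK293-DRD2 cells. These cells were stimulated with 200 nM NKH477 and 12 nM quinpirole for 30 min at room temperature, in the presence of 0.1 mM Ro20-1724.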

[15] = p53 small molecule agonists, cell-based qHTS assay with rat liver microsomes (AID 1963578)
Outline: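 Agonist mode in p53RE-bla reporter cells, with compounds co-incubated 16 h at 37 C alongside 0.5 mg/mL rat liver microsomes and 0.5 mg/mL NADPH (final), followed by a 2 h LiveBLAzer detection step.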

[16] = p53 small molecule agonists, cell-based qHTS assay (AID 1963582; active means well fitted activation curve with a large enough effect in the signal ratio in the repeat runs, not every such curve was filed as active; the % refers to the signal ratio)
Outline: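 Cells carrying a p53-responsive bla reporter are treated with test compounds for 16 h at 37 C; beta-lactamase activity is then detected with LiveBLAzer B/G FRET substrate after 2 h at room temperature.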

[17] = cAMP Responsive Elements (CRE) small molecule agonists, cell-based qHTS assay (AID 1963590)
Outline: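 Cells carrying a CRE-driven beta-lactamase reporter (HEK 293T) are seeded, incubated overnight (18 h), and treated with test compounds for 3 h at 37 C; reporter activity is then detected with a FRET substrate after 2 h at room temperature.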

[18] = biological target: Muscarinic acetylcholine receptor M1 (Homo sapiens) (UniProt P11229); assay: Cholinergic receptor muscarinic 1 (CHRM1) small molecule agonists, cell-based qHTS assay (AID 1963589); further: nearly all actives have a fitted effect of over 35% in size
Outline: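 Cells were plated and incubated 18 h at 37 C/5% CO2, loaded with calcium dye for 1 h at 37 C, then treated with compounds in DMSO. Fluorescence was recorded kinetically at 1 sec intervals.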

[19] = biological target: Beta-2 adrenergic receptor (Homo sapiens) (UniProt P07550); assay: Adrenergic beta2 receptor (ADRB2) small molecule agonists, cell-based qHTS assay (AID 1963593);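 further: CHO cells stably overexpressing human ADRB2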
Outline: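 CHO cells stably over-expressing ADRB2 were plated overnight at 37C, then dosed with compounds plus a stimulation mix containing 100uM IBMX and 25uM Ro-20-1724 for 0.5hr at room temperature. cAMP was measured by HTRF competition, 1hr.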
On the % scale 0 is the no-effect control and ±100 the full control effect.

Sequence of 5-hydroxytryptamine receptor 2A (Homo sapiens) (P28223 whole entry, looked up): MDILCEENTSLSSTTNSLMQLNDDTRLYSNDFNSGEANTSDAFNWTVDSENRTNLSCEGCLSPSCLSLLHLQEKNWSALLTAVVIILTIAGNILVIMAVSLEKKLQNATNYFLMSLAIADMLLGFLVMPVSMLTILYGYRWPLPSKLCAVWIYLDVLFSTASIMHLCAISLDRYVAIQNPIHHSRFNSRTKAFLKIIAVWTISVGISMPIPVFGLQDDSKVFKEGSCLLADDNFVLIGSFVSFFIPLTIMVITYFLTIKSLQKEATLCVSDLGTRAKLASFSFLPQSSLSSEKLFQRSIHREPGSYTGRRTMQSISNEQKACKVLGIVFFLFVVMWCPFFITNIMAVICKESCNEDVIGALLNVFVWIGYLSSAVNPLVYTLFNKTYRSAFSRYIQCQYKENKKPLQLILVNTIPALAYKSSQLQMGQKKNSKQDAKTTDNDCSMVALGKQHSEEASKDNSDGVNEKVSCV
Sequence of D(2) dopamine receptor (Homo sapiens) (P14416 whole entry, looked up): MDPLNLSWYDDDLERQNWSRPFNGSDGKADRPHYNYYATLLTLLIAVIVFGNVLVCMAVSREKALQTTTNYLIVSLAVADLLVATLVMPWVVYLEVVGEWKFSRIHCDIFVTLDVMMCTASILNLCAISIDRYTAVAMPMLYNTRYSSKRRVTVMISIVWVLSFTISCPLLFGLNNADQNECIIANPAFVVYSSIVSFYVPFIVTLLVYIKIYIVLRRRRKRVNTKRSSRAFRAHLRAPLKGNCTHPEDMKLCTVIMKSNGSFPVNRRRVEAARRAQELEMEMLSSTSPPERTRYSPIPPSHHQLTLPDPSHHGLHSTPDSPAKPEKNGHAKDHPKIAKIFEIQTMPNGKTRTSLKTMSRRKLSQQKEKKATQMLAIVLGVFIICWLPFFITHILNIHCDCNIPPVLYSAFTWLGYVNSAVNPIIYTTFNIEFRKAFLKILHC
Sequence of Muscarinic acetylcholine receptor M1 (Homo sapiens) (P11229 whole entry, looked up): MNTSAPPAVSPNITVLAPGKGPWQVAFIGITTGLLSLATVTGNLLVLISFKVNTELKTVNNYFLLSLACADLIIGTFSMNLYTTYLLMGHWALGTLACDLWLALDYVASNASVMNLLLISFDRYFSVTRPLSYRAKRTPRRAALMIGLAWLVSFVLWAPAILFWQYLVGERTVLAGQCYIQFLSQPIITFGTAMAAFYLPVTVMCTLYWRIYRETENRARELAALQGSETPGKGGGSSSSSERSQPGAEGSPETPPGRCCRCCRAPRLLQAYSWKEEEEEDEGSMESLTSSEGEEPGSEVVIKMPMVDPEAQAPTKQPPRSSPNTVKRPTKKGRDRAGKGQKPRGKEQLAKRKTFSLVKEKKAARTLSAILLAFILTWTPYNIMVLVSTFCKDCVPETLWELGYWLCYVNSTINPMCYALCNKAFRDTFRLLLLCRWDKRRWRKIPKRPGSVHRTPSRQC
Sequence of KiSS-1 receptor (Homo sapiens) (Q969F8 whole entry, looked up): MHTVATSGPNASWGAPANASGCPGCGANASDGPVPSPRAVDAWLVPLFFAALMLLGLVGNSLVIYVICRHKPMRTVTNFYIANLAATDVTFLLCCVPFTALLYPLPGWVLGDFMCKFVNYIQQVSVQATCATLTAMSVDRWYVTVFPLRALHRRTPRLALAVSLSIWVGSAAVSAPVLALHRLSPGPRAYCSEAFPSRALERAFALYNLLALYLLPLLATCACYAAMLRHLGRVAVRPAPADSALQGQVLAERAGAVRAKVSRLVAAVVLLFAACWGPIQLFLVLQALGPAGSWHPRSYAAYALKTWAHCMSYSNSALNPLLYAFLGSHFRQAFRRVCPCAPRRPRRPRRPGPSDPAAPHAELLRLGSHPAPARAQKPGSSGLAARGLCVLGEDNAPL
Sequence of Gonadotropin-releasing hormone receptor (Homo sapiens) (P30968 whole entry, looked up): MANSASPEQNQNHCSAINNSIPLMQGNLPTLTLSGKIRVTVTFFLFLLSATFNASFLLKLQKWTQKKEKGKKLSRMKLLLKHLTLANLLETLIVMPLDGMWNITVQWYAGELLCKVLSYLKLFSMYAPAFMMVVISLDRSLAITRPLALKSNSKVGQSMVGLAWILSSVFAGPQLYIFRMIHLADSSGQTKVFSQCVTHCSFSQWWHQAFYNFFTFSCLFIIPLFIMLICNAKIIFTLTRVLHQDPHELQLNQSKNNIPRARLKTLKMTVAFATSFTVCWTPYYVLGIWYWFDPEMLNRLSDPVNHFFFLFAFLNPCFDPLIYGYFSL
Sequence of Beta-2 adrenergic receptor (Homo sapiens) (P07550 whole entry, looked up): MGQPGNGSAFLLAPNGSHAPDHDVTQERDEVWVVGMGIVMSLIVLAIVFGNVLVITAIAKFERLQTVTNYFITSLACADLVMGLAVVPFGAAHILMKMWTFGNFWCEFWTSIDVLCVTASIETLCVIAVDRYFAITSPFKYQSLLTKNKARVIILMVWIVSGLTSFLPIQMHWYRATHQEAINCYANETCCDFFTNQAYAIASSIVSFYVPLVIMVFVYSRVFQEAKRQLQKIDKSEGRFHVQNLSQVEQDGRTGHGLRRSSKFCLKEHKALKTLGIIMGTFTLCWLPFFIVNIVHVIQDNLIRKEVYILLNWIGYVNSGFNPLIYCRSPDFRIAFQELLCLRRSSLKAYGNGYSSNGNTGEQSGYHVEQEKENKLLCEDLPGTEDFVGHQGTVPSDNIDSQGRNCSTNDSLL

Oc1c(Cl)cc(Cl)c2cccnc12
active: Potency [1] 0.188 µM
inactive: Potency [2] | Potency [3] | Potency [4] | Potency [5] | Potency [6] | Potency [7] | Potency [8] | Potency [9] | Potency [10] | Potency [11] | Potency [12] | Potency [13] | Potency [14]

CC1=C(/C=C/C(C)=C/C=C/C(C)=C\C=O)C(C)(C)CCC1
inactive: Potency [2] | Potency [3] | Potency [4] | Potency [5] | Potency [15] | Potency [8] | Potency [9] | Potency [10] | Potency [11] | Potency [12] | Potency [13] | Potency [14]
active: Potency [1] 64.9 µM

COc1cc2nc(N3CCN(C(=O)C4COc5ccccc5O4)CC3)nc(N)c2cc1OC (centres undefined)
active: Potency [12] 26.6 µM
inactive: Potency [1] | Potency [2] | Potency [3] | Potency [4] | Potency [15] | Potency [6] | Potency [7] | Potency [8] | Potency [16] | Potency [17] | Potency [14]

Clc1ccc(Cn2c(CN3CCCC3)nc3ccccc32)cc1
active: Potency [1] 33.5 µM
inactive: Potency [2] | Potency [3] | Potency [4] | Potency [15] | Potency [6] | Potency [7] | Potency [8] | Potency [18] | Potency [12] | Potency [19] | Potency [13] | Potency [14]

Oc1cccc(-c2c3nc(c(-c4cccc(O)c4)c4ccc([nH]4)c(-c4cccc(O)c4)c4nc(c(-c5cccc(O)c5)c5ccc2[nH]5)CC4)C=C3)c1
inactive: Potency [1] | Potency [2] | Potency [3] | Potency [4] | Potency [15] | Potency [6] | Potency [7] | Potency [10] | Potency [18]

COc1cc2ncnc(Nc3cccc(Cl)c3)c2cc1OC
inactive: activity, positive = activation [1] -25.9% [at 19 µM] | activity change [2] -1.73% [at 11.8 µM, stronger effect = higher value] | activation [3] 1.01% [at 15.8 µM] | activation [4] -0.385% [at 11.8 µM] | activation [15] -0.041% [at 13.6 µM] | activity change, negative = cytotoxicity [6] -15.6% [at 13.5 µM] | activity change, negative = cytotoxicity [7] -3.32% [at 13.5 µM] | activity change, negative = cytotoxicity [8] -12.1% [at 13.5 µM] | activation [16] -4.37% [at 13.5 µM] | activity, negative = inhibition [9] 2.95% [at 12.7 µM] | activation [10] -3.99% [at 15.9 µM] | activity, negative = inhibition [11] -4.44% [at 12.6 µM] | activation [18] -1.11% [at 15.8 µM] | activity change, negative = inhibition [12] -2.49% [at 19 µM] | activation [13] -4.16% [at 19 µM] | activity change, negative = inhibition [14] -0.58% [at 18.9 µM]

Cc1c2ccccc2c(C)c2c1ccc1ccccc12
active: Potency [1] 13.5 µM and 9.69 µM
10.9 µM (active) and inactive: Potency [10]
inactive: Potency [2] | Potency [3] | Potency [4] | Potency [5] | Potency [7] | Potency [8] | Potency [9] | Potency [11] | Potency [18] | Potency [12] | Potency [14]

CNS(=O)(=O)c1cc(C(=O)N2CCC(CCN3C4CCC3CC(n3c(C)nc5ccccc53)C4)(c3cccc(F)c3)CC2)c(Cl)cc1F (centres undefined)
inactive: Potency [1] | Potency [2] | Potency [3] | Potency [4] | Potency [15] | Potency [6] | Potency [7] | Potency [9] | Potency [10] | Potency [18] | Potency [12] | Potency [19] | Potency [13] | Potency [14]
